# Screens (PubChem)
# Rab9 prom act: activates the Rab9 promoter | actives 2.8% (n = 320,000) | AID 485297 | Potency, µM (titrated, usually from 9.22 µM), most hits filed as activators | Huh7 Rab9 promoter-luciferase reporter, luminescence, 24 h; further: nearly all actives have a fitted effect of over 60% in size
#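 Steps: seed 1500 Huh7 Rab9-luc cells per well, rest 2 h at 37 °C; add compound in DMSO; incubate 24 h; add luciferase reagent, 10 min ambient; read luminescence.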
# FLuc modulator: counter-screen for miR-21 project: firefly luciferase inhibitors or activators; purified FLuc, Km substrates, luminescence inhibition; P08659; Potency, µM (top dose mostly 57.5 µM), most hits filed as inhibitors; AID 588342; actives 6.9% (n = 360,000); further: nearly all actives have a fitted effect of over 55% in size
# Target sequence (P08659 whole entry, looked up): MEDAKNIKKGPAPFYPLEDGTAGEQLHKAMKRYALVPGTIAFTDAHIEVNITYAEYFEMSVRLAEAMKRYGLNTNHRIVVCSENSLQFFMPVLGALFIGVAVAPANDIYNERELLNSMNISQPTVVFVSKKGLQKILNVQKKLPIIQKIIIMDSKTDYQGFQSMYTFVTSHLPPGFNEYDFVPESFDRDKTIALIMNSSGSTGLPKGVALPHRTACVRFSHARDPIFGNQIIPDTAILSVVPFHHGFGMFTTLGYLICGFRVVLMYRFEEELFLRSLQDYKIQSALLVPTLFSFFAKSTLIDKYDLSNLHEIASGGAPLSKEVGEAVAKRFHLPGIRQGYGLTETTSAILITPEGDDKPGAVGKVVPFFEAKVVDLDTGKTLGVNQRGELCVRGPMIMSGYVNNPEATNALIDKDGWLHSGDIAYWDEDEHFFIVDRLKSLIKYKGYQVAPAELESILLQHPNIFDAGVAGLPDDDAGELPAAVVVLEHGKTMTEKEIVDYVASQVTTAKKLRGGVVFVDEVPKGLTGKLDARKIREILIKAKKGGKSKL
#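 Purified P. pyralis luciferase (10nM final) with 10uM D-luciferin and 10uM ATP (Km levels) in 50mM Tris acetate pH 7.5, 10mM Mg acetate, 0.01% Tween-20, 0.05% BSA; qHTS 6-point titration, ~60 µM downward; luminescence read.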
# ELG1 genotoxic: genotoxicity induction in ELG1-luciferase HEK293T cells; Potency, µM (titrated, usually from 46 µM), usual class: activators; HEK293T ELG1-luciferase reporter, luminescence, 16 h; actives 1.3% (n = 330,000); AID 504466; further: nearly all actives have a fitted effect of over 60% in size
#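 HEK293T cells expressing luciferase-tagged ELG1 were exposed to compound or DMSO vehicle for 16 hr at 37 °C and 5% CO2. Luciferase activity was then measured with ONE-Glo after 30 min at room temperature.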
# SMN2 splice enh: enhancers of SMN2 splice variant expression. actives 2.8% (n = 210,000). HEK293 SMN2-luciferase splicing reporter, luminescence, 30-36 h. Potency, µM (highest dose often 46.1 µM), actives largely listed as activators; further: nearly all actives have a fitted effect of over 55% in size
#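 HEK293 cells carry an SMN2 minigene-luciferase reporter in which exon 7 inclusion puts luciferase in frame. Cells were seeded at 2000 cells/well, attached for 10-12 hours, then exposed to compounds for 30-36 hours at 37C before ONE-Glo luminescence.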
# NPC1 promoter act: activates the NPC1 promoter | AID 485313 | actives 2.4% (n = 320,000) | Potency, µM (series often up to 9.22 µM), most hits filed as activators | Huh7 NPC1 promoter luciferase reporter, 24 h; further: nearly all actives have a fitted effect of over 60% in size
#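 Stably transfected Huh7 (NPC1 promoter→luciferase), 1500 cells/well in Opti-MEM + 10% FBS, 2 h settle, then compound 24 h at 37 °C. Luminescence after 10 min with Amplite reagent.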
# A number is an active result; i = inactive; ? = inconclusive; nt = no result shown; [ ] = remark or other dose. A selection: hits, their analogues and other compounds. The true share with any hit is near 7.4%. The call rests on the fitted dose curve; in most records, active means well fitted curve in the direction sought with a large enough effect; inconclusive means small, poorly fitted or top-dose-only effect, or another doubt; inactive means no such curve, though single readings can be large; an effect the other way counts as inactive or inconclusive.
SMILES,Rab9 prom act,FLuc modulator,ELG1 genotoxic,SMN2 splice enh,NPC1 promoter act
O=C(Cn1cnc2ccccc2c1=O)OCC(=O)c1ccc2c(c1)OCCO2,i,21.3µM,i,i,i
COc1ccc(NC(=O)/C(C#N)=C/c2ccc(-c3ccccc3C(=O)O)o2)cc1,i,6.75µM,i,nt,i
COc1cc(NC(=O)Cn2nc(C(F)(F)F)c3c2CCC3)cc(OC)c1OC,nt,i,nt,i,nt
CCCc1cc(C(=O)Nc2cc(OC)ccc2OC)cs1,i,19µM,i,nt,i
Oc1ccc(/C=N/Nc2nccnc2Cl)c(O)c1,i,24µM,?,i,i
C=CCOc1ccc(CNc2nccs2)cc1,i,13.5µM,i,?,i
O=C(NCCN1CCc2ccccc2C1)Nc1ccc(F)cc1,i,i,i,i,i
Cc1cccc(NC(=O)CSc2ccc(-c3ccco3)nn2)c1C,i,i,i,i,i
C/C(N)=C(/C#N)C(=O)CSc1nnc(Nc2cccc(C)c2C)s1,?,17µM,i,?,?
Cc1cc(C(=O)O)ccc1-c1ccc(/C=C2\SC(=O)N(CC(=O)Nc3ccc4c(c3)OCO4)C2=O)o1,i,?,i,nt,i
Cc1ccc2oc(-c3cccc(N)c3)nc2c1,0.63µM,0.76µM,2.3µM,nt,1µM
O=C(Oc1ccc2c(c1)OCC2=O)c1ccc(Cl)cc1,i,?,i,nt,i
CCOc1ccc(Cc2nnc(SCC(=O)c3ccc(OC)cc3)o2)cc1,i,i,i,i,i
O=C1Nc2ccccc2C1=Nc1cccc2ncccc12,nt,nt,nt,i[9.22 µM],nt
COc1cc(C)ccc1OCCCn1c(-c2ccc(Cl)cc2)nc2ccccc2c1=O,nt,i,nt,i,nt
CCOC(=O)c1ccc(NC(=O)CCn2nnc3ccccc32)cc1,i,i,i,i,i
Cn1c(=O)c(CCc2ccccc2)nc2cnc(Oc3ccccc3)nc21,nt,nt,nt,i,nt
O=C(COC(=O)c1ccccc1-n1cnnn1)c1ccc(Br)cc1,i,5.4µM,18µM,nt,i
O=C(COC(=O)CNS(=O)(=O)c1ccc(Br)cc1Cl)NC1CCCC1,i,i,i,nt,i
COc1ccc(C(=O)NC2CC2)cc1OC1CCN(Cc2ccc(NC(C)=O)cc2)CC1,i,i,i,nt,i
Cc1ccc(NC(=O)COC(=O)c2c(C)nn(-c3ccccc3)c2C)cc1,i,i,i,nt,i
COc1ccccc1NC(=S)N/N=C/c1ccc(O)cc1,?,?,?,11µM,?
C=C1C2c3ccccc3C(CC2(C)O[Si](C)(C)C)N1C(=O)OC (stereo not drawn),nt,nt,nt,i[9.22 µM],nt
O=C(Nc1ccc2nc3ccccc3nc2c1)c1ccccc1,0.56µM,1.7µM,?,4µM,1.4µM
COc1cccc(-c2cc(C(=O)Nc3ccccc3SC)no2)c1,?,7.6µM,?,i,?
SMILES,Rab9 prom act,FLuc modulator,ELG1 genotoxic,SMN2 splice enh,NPC1 promoter act
COc1ccccc1N(CC(=O)Nc1cc(C)cc(C)c1)S(C)(=O)=O,nt,i,nt,i,nt
CCOCC(O)CNC(=O)c1ccc2nc(Cc3ccc(OC)c(OC)c3)oc2c1 (stereo not drawn),i,i,i,nt,?
CCOC(=O)C1(CCOc2ccccc2)CCN(Cc2cccc(OC)c2OC)CC1,i,i,i,nt,i
CCOc1ccccc1Nc1ncnc2c1cnn2-c1ccccc1,i,i,i,i,i
COc1ccc(/C=C/C(=O)c2ccc(O)cc2)cc1COc1ccc(F)cc1,i,15µM,i,nt,i
COc1ccc(/C=N/NC(=O)c2cc(C)oc2C)cc1OC,i,?,i,nt,i
CC1(c2ccccc2)NC(=S)N2C1NC(=S)N2c1ccccc1 (stereo not drawn),i,i,i,i,i
Cc1ccc(C(=O)c2c(C)oc3c2C(=O)C(=O)c2ccccc2-3)cc1,i,i,i,i,i
CCc1ccc(NC(=S)NC(=O)CC(C)C)cc1,?,7.6µM,?,8.9µM,?
C[C@@]12CC[C@@H]3[C@H](CCC4=CC(=O)CC[C@]43C)[C@@H]1CC[C@@H]2C(=O)COS(=O)(=O)c1ccc(Br)cc1,nt,nt,nt,i[9.22 µM],nt
Cc1noc(C)c1CSc1nc2ccccc2s1,i,?,?,i,i
COc1ccc(O)c(-c2nc(N)nc(N)n2)c1,i,?,i,nt,4µM
O=[N+]([O-])c1ccc2nc(NS(=O)(=O)c3ccccc3[N+](=O)[O-])sc2c1,i,11µM,i,nt,?
CC(=O)NC(=S)Nc1ccc(-c2nc3ccc(C)cc3s2)cc1,0.45µM,2.1µM,?,13µM,0.45µM
Clc1ccc(N2CCN(c3ncnc4c3cnn4-c3ccccc3)CC2)cc1Cl,nt,i,nt,nt,nt
CC1=CCC(C(=O)O)C(C(=O)Nc2ccc(-c3nc4ccc(C)cc4s3)cc2)C1 (stereo not drawn),i,3.4µM,5.2µM,nt,?
CSc1nncn1/N=C/c1ccc2c(c1)OCO2,i,i,i,i,i
Cc1ccccc1N1C(S)=C(C#N)C(=O)NC12CCCCC2,i,i,i,?,i
CCCCc1nc2c(c3c1C[C@H](C)OC3)CN(C(=O)N[C@@H](C)c1ccccc1)CC2,nt,nt,nt,i[9.22 µM],nt
Cc1c(C(=O)OCc2ccc(F)cc2)sc2nc3n(c(=O)c12)CCC3,i,15.1µM,i,nt,i
S=c1[nH]nc(COc2ccc(Cl)cc2)n1Cc1ccco1,i,?,i,i,i
CC(=O)NN1C(=O)/C(=C/c2ccc(C(C)C)cc2)SC1=S,i,21µM,i,i,i
COc1ccc(C(=O)Nc2ccc3c(c2)OCCO3)cc1,0.71µM,0.85µM,?,1.8µM,0.45µM
Cc1c(C(=O)Nc2ccccc2-c2ccccc2)cccc1[N+](=O)[O-],i,i,i,i,i
COC(=O)c1ccc(N/C=C/C(=O)c2ccc(OC)c(OC)c2)cc1,i,i,?,i,i
SMILES,Rab9 prom act,FLuc modulator,ELG1 genotoxic,SMN2 splice enh,NPC1 promoter act
COCCc1nn2c(=O)cc(COC(=O)c3ccc4c(c3)OCO4)nc2s1,nt,i,nt,nt,nt
O=C(Nc1cc2c(oc1=O)CCCC2=O)c1ccccc1,i,i,i,i,i
O=C(O)c1ccccc1NC(=O)c1ccccc1Nc1ccccc1,i,17µM,i,nt,i
O=c1nc2c(-c3ccccc3F)n[nH]n2c2ccccc12,4µM,13µM,?,22µM,?
COc1ccc(NC(=O)CSc2nc3c(c(=O)[nH]2)CCC3)cc1,nt,i,nt,nt,nt
CCOc1ccc(S(=O)(=O)NCCc2csc(-c3ccc(Cl)cc3)n2)cc1,nt,i,nt,nt,nt
COc1ccc(-c2csc(Nc3ccc(C)cn3)n2)cc1OC,?,17µM,i,i,i
COc1ccccc1CNC(=O)CCC1N=C2c3ccccc3N=C(SCC(N)=O)N2C1=O (stereo not drawn),nt,i,nt,nt,nt
OCCC1CN(Cc2cccc3nccnc23)CCN1Cc1ccc(F)cc1 (stereo not drawn),i,i,i,nt,i
N#CCC(=O)Nc1ccc(C(=O)OCC(=O)c2ccc3c(c2)OCCO3)cc1,?,11µM,i,i,?
COc1ccc(-n2c(C)cc(C(=O)Cn3nc(C(=O)O)c4ccccc4c3=O)c2C)cc1,i,24µM,i,i,i
